We go through 87 molecules from PubChem BioAssay AID624168 (Sanford-Burnham Center for Chemical Genomics, 2012).

Molecules are shown by their SMILES. Where “and” joins values, the source holds several entries; their conditions need not be identical. Identical values can stand only once. In all, about 360,000 compounds went through this assay and about 800 (0.22%) were called active.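 How the source made its calls: active means activation of at least 8% versus controls, or a plate z-score of at least 8; inactive means the rest.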 For the sample, actives were picked, then their nearest neighbours and some compounds at random.

The assay can be described thus: activators of alpha-DG glycosylation, primary screen, uHTS, Pro5-aDG cells, AlphaScreen (AID 624168).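 Further: Pro5 are CHO cells carrying HIG-tagged alpha-DG that lacks glycosylation.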 The conditions noted are these: alpha-DG glycosylation AlphaScreen (IIH6), at 10 µM, stronger effect = higher value, 0% Pro5, 100% B10-LARGE cell signal. On the technique in general: Alpha assays give light when donor and acceptor beads are brought close together.
Turning to `COc1ccccc1N1CCN(C(=O)c2cc(=O)c3cc(C)cc(C)c3o2)CC1`, the activation is -0.2% (inactive). Take `c1ccc2c(NC3C4CC5CC(C4)CC3C5)nc(N3CCOCC3)nc2c1` (configuration not stated): the activation was 0.7% (inactive). The result for `Cc1ccc(C(NC(=O)C2CCN(CCOc3ccc(Cl)cc3Cl)CC2)c2ccccn2)cc1` (configuration not stated) reads 0.4% (inactive). `COc1cc(C(C)=O)ccc1OC(=O)CN1C(=O)c2ccccc2C1=O`: the activation is -0.1% (inactive). The value for `Cc1cc(C)c(S(=O)(=O)n2cc(C(C)C(N)C(=O)O)c3ccccc32)c(C)c1` (configuration not stated) was -0.2% (inactive); that for `Cc1ccc(NC(=O)c2sccc2C)cc1[N+](=O)[O-]` was 0% (inactive); that for `CN1CCN(S(=O)(=O)c2cccc(C(=O)Nc3sccc3C#N)c2)CC1` was 8.2% (active). `O=C(Nc1ccccc1F)c1cc(S(=O)(=O)N2CCCCC2)cs1`: the activation is 0% (inactive). For the molecule `Cc1c(CCOC(=O)CC23CC4CC(CC(C)(C4)C2)C3)sc[n+]1Cc1ccc([N+](=O)[O-])cc1`, the activation was 0.1% (inactive) and -0.2% (inactive).

For `N#Cc1cnn2cc(CCN3CCOCC3)c(-c3ccc(F)cc3)nc12`, the activation was -0.1% (inactive). The value for `O=C(c1ccc(N2CCCC2=O)cc1)N1CCN(c2ccc(C(F)(F)F)cc2[N+](=O)[O-])CC1` was 7% (active); that for `CCOC(=O)N1CCN(S(=O)(=O)c2ccc(C(=O)Nc3ccc(F)cc3F)cc2)CC1` was -0.1% (inactive). As for `CC(=O)N/C(=C/c1ccc(OC(F)F)cc1)C(=O)O`, the activation is -0.4% (inactive). For `COc1ccccc1C1SCCN1C(=O)c1ccc([N+](=O)[O-])cc1` (configuration not stated), the activation is 6.9% (active).

On to `COCc1c(C(=O)OCC(=O)Nc2ccc(OC(F)F)cc2)oc2ccccc12`, for which the activation was 0.1% (inactive).

As to `CCOC(=O)c1ccc(NC(=O)CS(=O)(=O)c2cn(CC)c3ccccc23)cc1`, the activation is -0.1% (inactive). `CC(C)c1cccc(C(C)C)c1Nc1cn[nH]c1`: the activation is 0.6% (inactive). The value for `CCOCCCNCc1ccc(OCc2ccc(F)cc2)c(OC)c1` was 0.1% (inactive); that for `COc1cccc(NC(=O)N(C)C[C@@H]2Oc3ncc(Br)cc3C(=O)N([C@@H](C)CO)C[C@H]2C)c1` was 0.2% (inactive). The value for `CC(C)c1cc(Cn2c3ccccc3c(=O)n2C(C)Cn2cc(C3CC3)nn2)on1` (configuration not stated) was 6.8% (active); that for `O=C(Cc1ccc(S(=O)(=O)N2CCOCC2)s1)N1CCN(c2ccc(C(F)(F)F)cc2[N+](=O)[O-])CC1` was 0.7% (inactive); that for `COc1ccc(NC(=O)COc2ccc(C(=O)c3ccc(F)cc3)cc2)cc1S(N)(=O)=O` was 0% (inactive). `O=C(C1CCCN(S(=O)(=O)c2ccc([N+](=O)[O-])cc2)C1)N1CCCCC1` (configuration not stated): the activation was 0.9% (inactive). The result for `CN(CC(=O)Nc1cccc(F)c1)C(=O)C1=COCCO1` reads 0.1% (inactive); that for `CC(C)C(c1nnnn1C(C)(C)C)N1CCN(Cc2cccnc2)CC1` (configuration not stated), -0.3% (inactive). The value for `O=C(Nc1cc(S(=O)(=O)Nc2ccc(Cl)cc2)ccc1O)c1ccc(F)cc1F` was 0.4% (inactive); that for `CC(C)C(=O)NCC(c1cccs1)S(=O)(=O)c1ccc(F)cc1` (configuration not stated) was 6.9% (active). Take `CC(=O)Oc1cccc(N2C(=O)CC(Nc3ccc(N4CCOCC4)cc3)C2=O)c1` (configuration not stated): the activation is 0.6% (inactive). The result for `Clc1ccc(-c2cc(-c3ccccn3)on2)c(Cl)c1` reads 0.1% (inactive); that for `COc1ccc(C2(CNC(=O)Cc3ccc(OC)c(OC)c3)CCCC2)cc1`, -0.3% (inactive); that for `CCOc1ccc(C(=O)Nc2cccc(SC)c2)cc1`, 0.3% (inactive).

With `c1ccc2cc3c(NCCN4CCOCC4)ccnc3cc2c1`, the activation is 9% (active).

On to `CC(NC(=O)c1cccc(S(=O)(=O)N2CCc3ccccc3C2)c1)c1ccco1` (configuration not stated), for which the activation is 0.1% (inactive). On to `O=C(NCc1ccc(F)cc1)C1CCN(C(=O)Nc2ccc(F)cc2)CC1`, for which the activation was -0.1% (inactive).

Regarding `O=C(CN1CCN(Cc2ccccc2)CC1)Nc1ccc(F)c(F)c1`, the activation was -0.1% (inactive). Take `CCN(CC(=O)NCc1ccc(Cl)cc1)C(=O)CSc1ccccc1`: the activation is 0% (inactive). On to `O=C(CN1CCCCC1)NC(=O)Nc1ccccc1F`, for which the activation is 0% (inactive). For the molecule `Cc1cccc2cc(CN(Cc3cccs3)C(=S)NCc3ccco3)c(=O)[nH]c12`, the activation is 0% (inactive). Regarding `COC(=O)C(Cc1c[nH]c2ccccc12)NC(=O)CCNC(=O)c1ccco1` (configuration not stated), the activation was 0.2% (inactive). For the molecule `COc1ccc(CCNC(=O)c2ccc(CS(=O)(=O)c3ccc(Br)cc3)o2)cc1OC`, the activation was -0.2% (inactive). The value for `O=C(/C=C/c1ccc(Cl)cc1)NCCCn1ccnc1` was -0.1% (inactive); that for `O=S(=O)(Nc1ccc(O)c2ccccc12)c1ccc(OC(F)(F)F)cc1` was 2.6% (active); that for `COc1ccc(CC(NC(C)=O)C(=O)NC2CCN(C(=O)c3ccc(OC)c(OC)c3)CC2)cc1OC` (configuration not stated) was -0.3% (inactive).

`CCc1noc(C)c1C(=O)N1CCCSC1=Nc1ccccc1OC`: the activation is -0.1% (inactive). Take `c1ccc2c(C[n+]3csc4ccccc43)cccc2c1`: the activation was -0.1% (inactive). The value for `Fc1cccc(Cl)c1COc1ccc(-c2nnco2)cc1` was -0.1% (inactive); that for `COc1cccc(C(=O)Nc2nnc(S(=O)(=O)N3CCCCC3)s2)c1` was 10.9% (active). The value for `O=S1(=O)CC(NCc2ccccc2)C(Nc2ccc(Cl)cc2)C1` (configuration not stated) was 0% (inactive); that for `Cc1ccc(NS(=O)(=O)c2ccc(F)cc2)nc1` was -0.2% (inactive). In the case of `COc1ccccc1N1CCN(C(=O)c2cc(-c3ccc(Br)cc3)on2)CC1`, the activation is 9.8% (active).

As for `COc1ccc(OCc2cc(C(=O)N3CCCC3)no2)c2ccccc12`, the activation was 0.3% (inactive).

As to `Cc1cc(C)c(C#N)c(SCC(=O)NN2CC(=O)N(c3ccccc3F)CC2=O)n1`, the activation is -0.2% (inactive). The value for `COc1ccc(NC(=O)CSc2nnc(-c3ccccc3F)n2C2CC2)cc1S(N)(=O)=O` was 6.3% (active); that for `COc1ccc(C23NCCN2C(=O)c2ccccc23)cc1` (configuration not stated) was -0.1% (inactive); that for `Cc1ccc(S(=O)(=O)N2CCN(CC(=O)N/N=C/c3ccc(Br)s3)CC2)cc1` was -0.1% (inactive). With `OC(CN=c1sc2ccccc2n1CC(O)COc1ccccc1)COc1ccccc1` (configuration not stated), the activation is 0.6% (inactive). The value for `CCOc1ccccc1Nc1nnc(SCC(=O)Nc2cc(C)on2)s1` was -0.2% (inactive). The result for `CC(Sc1nnc(-c2ccccc2F)n1C1CC1)C(N)=O` (configuration not stated) reads 0.1% (inactive). For the molecule `O=C(Nc1cccc(Br)c1)C1CC(=O)N(C2CCCC2)C1` (configuration not stated), the activation was 0% (inactive). Consider `CN(C)CCCNC(=O)/C=C/c1ccc(OCc2c(F)cccc2Cl)cc1`, for which the activation was 13.4% (active).

On to `Cc1ccc(-c2ccc(CN3C(C(C)C)C(=O)N(Cc4cn(CCC5OCCCO5)nn4)CCS3(=O)=O)cc2)cc1` (configuration not stated), for which the activation was 0.4% (inactive). With `CCCCN(CC)C(=O)C1CCCN(S(=O)(=O)c2cccc3nsnc23)C1` (configuration not stated), the activation was -0.1% (inactive). The result for `O=S(=O)(c1ccc(Cl)cc1)c1nc(-c2ccccc2F)oc1NCCN1CCOCC1` reads 0.2% (inactive); that for `C[N+]1(CC(O)COc2ccccc2)CCN(C(=O)c2ccc([N+](=O)[O-])cc2)CC1` (configuration not stated), -0.2% (inactive); that for `Cc1ccccc1NC(=O)CCNS(=O)(=O)c1ccc2[nH]c(=O)oc2c1`, -0.2% (inactive). The result for `OC[C@@H]1CN(C2CCCC2)C[C@H](n2cnc3c(NC4CCC4)ncnc32)O1` reads 0.3% (inactive); that for `O=[N+]([O-])c1ccc(C=Nc2ccc(Cl)cc2Cl)s1`, -0.4% (inactive); that for `Cc1nnc(NC(=O)CCC(=O)N2CCC(C)CC2)s1`, -0.2% (inactive). The result for `CN(Cc1ccccc1)CC(O)COc1ccc(CNCc2cc3ccccc3s2)cc1` (configuration not stated) reads 4.3% (active). As to `Cc1cccc(OCC(O)CN2CCN(S(=O)(=O)c3ccc(C)cc3C)CC2)c1` (configuration not stated), the activation is 0.1% (inactive).

With `CCOc1cc(CNCCN(C)C)c(Cl)cc1OCC(=O)NCCc1ccccc1`, the activation is 0.7% (inactive).

In the case of `C[C@H](CO)N1C[C@H](C)[C@H](CN(C)CC2CC2)Oc2ccc(NC(=O)CCN3CCOCC3)cc2C1=O`, the activation was 0.2% (inactive). The result for `CS(=O)(=O)N(CC(=O)N1CCCCCC1)c1cccc(Cl)c1Cl` reads -0.1% (inactive); that for `CN1CCCc2cc(C#N)c(=O)[nH]c21`, 0% (inactive). The result for `CCCn1c(=N)n(CC(=O)c2ccc(Cl)c(Cl)c2)c2ccccc21` reads 9.7% (active); that for `Cc1ccc(C(=O)C(=S)N2CCOCC2)cc1`, 0% (inactive); that for `CCCN(CCC)C(=O)C1c2ccccc2Oc2ccccc21`, 0.2% (inactive). The value for `COc1ccc(CC(=O)NC2CCSc3ccccc32)cc1OC` (configuration not stated) was 0.1% (inactive); that for `CC(C)Nc1ncnc2c1ncn2[C@H]1CN(Cc2ccncc2)C[C@@H](CO)O1` was 0.2% (inactive). For the molecule `CNC(=O)COc1ccc(S(=O)(=O)Nc2ccccc2)cc1`, the activation was 0.1% (inactive). In the case of `COc1cc(-c2nnc(NC(=O)CS(=O)(=O)c3ccc(Cl)cc3)o2)cc(OC)c1OC`, the activation was 0.5% (inactive). The value for `O=S(=O)(Nc1ccc(OC(F)(F)F)cc1)c1cccc2nonc12` was -0.1% (inactive); that for `CCOC(=O)c1ccc(NC(=O)Cn2cnc3cc(C)c(C)cc32)cc1` was 3.2% (active); that for `CC(NCc1ccccc1OC1CCCC1)c1ccccc1` (configuration not stated) was 0.5% (inactive). The value for `CN1CCN(S(=O)(=O)c2cccc(C(=O)Nc3cccc(S(N)(=O)=O)c3)c2)CC1` was -0.1% (inactive); that for `COc1ccc(-c2oc(/N=C/N3CCCC3)c(C#N)c2-c2ccc(OC)cc2)cc1` was 0.1% (inactive).

With `COc1cc(C(=O)NCCOC(=O)c2cccc(N(C)C)c2)cc(OC)c1OC`, the activation is 0% (inactive).
